From PubChem BioAssay (NCATS)
Calls of active or inactive are those of the source. Calls follow the shape of the full dose curve.

Tests used:
Assay in all cases: Confirmatory Screen for Target Class Profiling of Small Molecule Inhibitors of Methyltransferases (AID 1745852); as to activity change, negative = inhibition: % is scaled to controls: 0 for no effect and ±100 for the full control effect
[1] = molecular target: Catechol O-methyltransferase (Homo sapiens) (UniProt P21964); conditions: MTase-Glo luminescence, SAH detection, recombinant enzyme; measured here: COMT max response; stronger effect = lower value
Catechol O-methyltransferase (Homo sapiens), sequence (P21964 whole entry, looked up): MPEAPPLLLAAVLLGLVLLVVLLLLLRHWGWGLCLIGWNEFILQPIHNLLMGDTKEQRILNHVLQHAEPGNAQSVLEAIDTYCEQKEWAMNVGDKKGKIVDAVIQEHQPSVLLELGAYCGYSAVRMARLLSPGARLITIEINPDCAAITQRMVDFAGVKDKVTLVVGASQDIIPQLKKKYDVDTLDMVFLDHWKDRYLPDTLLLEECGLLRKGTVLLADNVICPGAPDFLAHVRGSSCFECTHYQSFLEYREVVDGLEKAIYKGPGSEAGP

[2] = molecular target: Guanidinoacetate N-methyltransferase (Homo sapiens) (UniProt Q14353); conditions: MTase-Glo luminescence, SAH detection, recombinant enzyme; activity change, negative = inhibition: at 57.3 µM (top of the series) unless noted; series mostly up to 57.3 µM
[3] = molecular target: Nicotinamide N-methyltransferase (Homo sapiens) (UniProt P40261); conditions: MTase-Glo luminescence, SAH detection, recombinant enzyme; measured here: NNMT max response; stronger effect = lower value
Nicotinamide N-methyltransferase (Homo sapiens), sequence (P40261 whole entry, looked up): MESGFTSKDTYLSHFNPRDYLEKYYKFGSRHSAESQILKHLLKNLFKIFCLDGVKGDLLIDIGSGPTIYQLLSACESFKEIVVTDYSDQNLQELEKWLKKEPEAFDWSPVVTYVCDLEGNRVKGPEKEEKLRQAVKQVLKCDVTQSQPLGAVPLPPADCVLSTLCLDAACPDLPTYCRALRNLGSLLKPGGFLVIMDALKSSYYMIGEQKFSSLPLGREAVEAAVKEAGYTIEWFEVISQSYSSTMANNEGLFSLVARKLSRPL

[4] = molecular target: Phenylethanolamine N-methyltransferase (Homo sapiens) (UniProt P11086); conditions: MTase-Glo luminescence, SAH detection, recombinant enzyme; measured here: PNMT max response; stronger effect = lower value
Phenylethanolamine N-methyltransferase (Homo sapiens), sequence (P11086 whole entry, looked up): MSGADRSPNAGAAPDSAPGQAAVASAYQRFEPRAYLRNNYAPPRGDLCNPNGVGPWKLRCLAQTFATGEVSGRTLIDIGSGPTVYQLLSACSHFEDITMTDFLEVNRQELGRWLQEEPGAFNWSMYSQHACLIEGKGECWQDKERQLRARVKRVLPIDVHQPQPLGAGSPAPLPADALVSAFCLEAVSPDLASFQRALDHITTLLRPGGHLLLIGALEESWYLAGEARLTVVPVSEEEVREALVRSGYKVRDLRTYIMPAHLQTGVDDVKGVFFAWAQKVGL
Potency is read from the fitted curve at half-maximal effect.

SMILES	activity [1]	activity change, negative = inhibition [2]	activity [3]	activity [4]	Potency [2]
COc1cccc(CN2C(=O)c3nc4ccccc4n3CC2(C)C(=O)NC2CCC(C)CC2)c1 (stereo not given)	-5%	0.902%	-42.5%	-8.56%	–
COc1ccc2[nH]c(CNc3cc(C4CC(N)C4)nc(C)n3)cc2c1 (stereo not given)	-1.03%	1.53%	-9.73%	3.97%	–
CCOC(=O)C1CCCN(S(=O)(=O)c2ccc3[nH]c(=O)[nH]c3c2)C1 (stereo not given)	2.57%	0%	-6.43%	-50.4%	–
Cn1cc2c3c(cccc31)CN(C(=O)c1ccccc1F)CC2	-1.46%	8.53%	-50.7%	-0.857%	–
CCNc1nccc(N2CCC(CC(=O)N3CCN(c4ccccc4F)CC3)CC2)n1	6.4%	4.58%	2.88%	5.27%	–
O=C1c2ccccc2C(=O)c2cc(S(=O)(=O)N(CCO)CCO)ccc21	-23%	2.27%	-1.51%	-73.8%	–
Cn1c(C(=O)NCCN2CCCCC2)cc2c1CCN(Cc1cccc(F)c1)C2	7.65%	15.7%	7.53%	7.04%	–
CCc1cccc(NC(=O)Cn2c(=O)oc3cc(S(=O)(=O)N4CCCCC4)ccc32)c1	1.79%	0%	-2.82%	-33.8%	–
CCCC1c2cccn2CCN1C(=O)Nc1cccc(Cl)c1C (stereo not given)	-7.65%	-4.33%	-16%	-8.29%	–
COc1ccc(CN2C(=O)c3cc4ccccc4n3CC2(C)C(=O)NCc2ccccc2)cc1OC (stereo not given)	4.11%	0%	-57.8%	1.95%	–
COc1ccc(CN2C(=O)c3cc4sccc4n3CC2(C)C(=O)NC2CCC(C)CC2)cc1OC (stereo not given)	-5.8%	0.162%	-79.1%	-7.08%	–
O=C(Nc1ccccc1)c1cnc2c(c1)N(C(=O)Cc1ccc(O)cc1)CCC2	-2.13%	-4.86% [at 85.7 µM]	-4.08%	-3.63%	–
O=C(NCCc1ccc(Cl)cc1)c1ccc2c(=O)[nH]c3c(C(=O)NCC4CCCO4)sc(=S)n3c2c1 (stereo not given)	-36.2%	–	-49.4%	-36.4%	27.1 µM (active)
CC(C)Cn1c(=O)c2ccccc2n2c(CCC(=O)NCCc3ccc(Cl)cc3)nnc12	-5.92%	-1.54%	-41%	-6.54%	–
CCCCN1C(=O)c2cc(C(=O)NCc3ccc(OC)cc3OC)nn2CC1(C)C(=O)NC1CCCC1 (stereo not given)	0.43%	0%	-36.8%	-3.65%	–
O=C(NCCc1ccccc1)c1ccc(CN2C(=O)CCn3nc(-c4ccccc4)cc32)cc1	-6.47%	0.906%	-28.8%	-5.57%	–
Cc1ccc(NC(=O)N2CCc3c(c4ccccc4n3CC3CC3)C2)cc1	6.89%	14.5%	5.96%	6.82%	–
Cc1ccc(C(=O)O)c2c1N[C@@H](c1ccc(Cl)cc1)[C@H]1CC=C[C@@H]21	2.12%	0.676%	0.978%	2.78%	–
CC(C)Cn1c(=O)c2ccccc2n2c(CCC(=O)N3CCN(c4ccc(F)cc4)CC3)nnc12	-4.42%	2.04%	-55.7%	-6.74%	–
CC(=O)Nc1ccc2c(c1)C1C=CCC1C(c1ccccc1F)N2 (stereo not given)	-18.4%	–	-12.1%	-27.7%	42.9 µM (active)

SMILES	activity [1]	activity change, negative = inhibition [2]	activity [3]	activity [4]	Potency [2]
O=C(NCc1cccc(Cl)c1)c1sc(=S)n2c1[nH]c(=O)c1cc3c(cc12)OCO3	-21.3%	–	-63.2%	-39.9%	27.1 µM (active)
CCN(CC)c1cc(CCC(=O)N2CCN(c3cccc(OC)c3)CC2)ccn1	-2.67%	5.52%	1.73%	-3.99%	–
O=C(Cn1c(=O)oc2cc(S(=O)(=O)N3CCCC3)ccc21)Nc1ccc(F)c(Cl)c1	-3.81%	1.53%	-2.29%	-63.9%	–
O=C(CCc1nnc2n(Cc3ccc(F)cc3)c(=O)c3ccccc3n12)NCCN1CCCC1	-4.07%	-0.511%	-16.1%	2.1%	–
CCCCCNC(=O)c1sc(=S)n2c1[nH]c(=O)c1ccc(C(=O)OC)cc12	-39.2%	–	-59.4%	-27%	30.4 µM (active)
Cc1cc(F)ccc1NS(=O)(=O)c1ccc2[nH]c3c(c2c1)CCCC3	0%	0.252%	-33.2%	0%	–
COc1cc2c(cc1O)NC(=O)CC2c1cn[nH]c1-c1cc(C)ccc1C (stereo not given)	-13.7%	2.11%	-6.25%	-21.7%	–
COCc1cc(NCCCNc2cccnc2)ncn1	-19.2%	-12.2%	-14.1%	-21%	–
CCCC1c2cccn2CCN1C(=O)Nc1ccccc1Cl (stereo not given)	2%	–	-4.51%	1.09%	inactive
CCCn1c(=O)c2ccccc2n2c(=O)n(CC(=O)c3cccc(Cl)c3)nc12	-8.93%	-4.81%	-46.1%	-9.61%	–
Cn1c(=O)n(C)c2cc(S(=O)(=O)N3CCN(C4CCCCC4)CC3)ccc21	-4.43%	-0.234%	-8.71%	-5.99%	–
CCN(CC)CCCNC(=O)CCc1nnc2n(Cc3ccccc3)c(=O)c3ccccc3n12	1.43%	0%	-2.92%	0.626%	–
Cc1ccc(Cn2c(=O)c3ccccc3n3c(CCC(=O)N4CCC(N5CCCCC5)CC4)nnc23)cc1	-6.25%	-4.42%	-14.2%	-2.33%	–
COc1ccccc1-c1[nH]nc2ncc(C(=O)N3CCN(Cc4ccccc4)CC3)nc12	-51.3%	–	-37.2%	-61.8%	35 µM (active)
CCOC(=O)c1cccc(Nc2cc(C)nc3ccc(C)cc23)c1	-4.58%	0%	-21.8%	-4.31%	–
CN(CCCNC(=O)Cn1ccc2cc(S(=O)(=O)N3CCCCC3)ccc21)C1CCCCC1	1.24%	0.637%	-1.2%	0.276%	–
COCCn1ccc2c(C3=CCOCC3)nc(-c3cccc4[nH]ccc34)cc21	-2.42%	-9.46% [at 85.7 µM]	-12.7%	-36.9%	–
c1ccc(-c2cc3c(cn2)NCCN(CC2CC2)C3)cc1	8.66%	7.08% [at 114 µM]	4.63%	6.73%	–
Cc1ccc(C2Nc3c(ccc(C(=O)O)c3C)C3C=CCC32)cc1 (stereo not given)	-3.41%	–	-1.48%	-1.34%	inactive
COc1ccc(CN2CCCC(COc3ccccc3C(=O)NC3CC3)C2)c(OC)c1 (stereo not given)	4.91%	4.18%	1.02%	1.19%	–

SMILES	activity [1]	activity change, negative = inhibition [2]	activity [3]	activity [4]	Potency [2]
Cn1ccc(Nc2cc3c(cn2)CN(CCc2ccccc2)CCN3)n1	-0.459%	-0.578% [at 85.7 µM]	-5.86%	-38.8%	–
O=c1c2ccccc2n2c(-c3cc(Cl)ccc3O)nnc2n1Cc1ccc(F)cc1	-12.1%	–	-13.1%	-27.8%	27.1 µM (active)
O=C(c1ccc(Cl)cc1)N1CC2(CCN(CC3CC3)CC2)Cc2ccccc21	-9.09%	-2.34%	-9.37%	-4.04%	–
COc1ccc(CCNC(=O)c2ccc3c(=O)[nH]c4c(C(=O)NC5CCCC5)sc(=S)n4c3c2)cc1OC	-35.3%	–	-49.2%	-23%	24.1 µM (active)
COc1ccc(OC)c(CN2CCNc3cc(-c4ccnc(C)c4)ncc3C2)c1	6.21%	6.12% [at 85.7 µM]	-5.07%	4.8%	–
COCCCNC(=O)c1cnc2n[nH]c(-c3ccccc3)c2n1	-62.1%	–	-64.3%	-75.1%	39.3 µM (active)
CCN(CC)CCNC(=O)CCc1nnc2n(Cc3ccccc3Cl)c(=O)c3ccccc3n12	-5.86%	-1.02%	-14.7%	2.62%	–
COc1ccc(OC)c(NC(=O)c2sc(=S)n3c2[nH]c(=O)c2ccc(Cl)cc23)c1	-83.1%	–	-72.9%	-84.9%	24.1 µM (active)
CN1CCC(N2CC[C@H](c3nc4ccc(C(F)(F)F)cc4[nH]3)C2)CC1	7.98%	9.6% [at 85.7 µM]	10.1%	7.95%	–
COc1ccc(CCNc2nc3c(S(=O)(=O)c4ccccc4)nnn3c3ccccc23)cc1OC	-10.7%	-7.04%	-17.5%	-12.4%	–
O=C(CCc1nnc2n(Cc3ccc(Cl)cc3)c(=O)c3ccccc3n12)N1CCC(N2CCCCC2)CC1	-4.51%	-0.992%	-21.6%	0.847%	–
COc1cccc(N2C(=O)c3cc4occc4n3CC2(C)C(=O)NC2CCCCCC2)c1 (stereo not given)	-4.86%	-2.57%	-10.8%	-10.9%	–
Cc1ccc(C(=O)O)c2c1N[C@H](c1cccc(Cl)c1)C1CC=CC21 (stereo not given in full)	2.41%	–	3.29%	2.81%	inactive
c1ccc(-c2cc3c(cn2)NCCN(Cc2ccccn2)C3)cc1	1.39%	3.72% [at 85.7 µM]	-8.79%	-1.82%	–
FC(F)(F)c1ccnc(N2CC[C@H](c3nnc(-c4ccncc4)o3)C2)n1	2.16%	0.304% [at 85.7 µM]	-59.3%	3.21%	–
Cc1cccc(-c2nnc3n(CCc4ccccc4)c(=O)c4ccccc4n23)c1	-4.01%	–	-11.5%	-10%	inactive
O=C(Nc1ccc2c(N3CCCC3)ncnc2c1)c1cc(F)ccc1Cl	-8.67%	-7.52%	-15.4%	-17.8%	–
COc1ccc(C(=O)N(Cc2ccco2)S(=O)(=O)c2ccc3c(c2)n(C)c(=O)n3C)cc1	-5.23%	-1.3%	-20%	-5.7%	–
Cc1ccc2nc(CN(C)C(=O)C3CCC(=O)N(C4CCCCCC4)C3)[nH]c2c1 (stereo not given)	-3.1%	-4.65%	-9.1%	-9.49%	–
CCCC1c2cccn2CCN1C(=O)Nc1ccc(F)cc1F (stereo not given)	-4.42%	1.31%	-4.75%	-3.85%	–
